Pf apPOL inh: Pf-apPOL inhibitors, biochemical, fluorescence; inhibition, % at 10 µM; Plasmodium falciparum apicoplast DNA polymerase (apPOL); Recombinant Pf-apPOL, molecular beacon fluorescence, 1.5 h; hit rate 0.25% among 210,000
mHTT CaM bind: mutant huntingtin-calmodulin interaction inhibitors – biochemical, AlphaScreen, primary screen; P42858; AlphaScreen His-mHTT/GST-CaM binding, luminescence; inhibition, % at 15 µM; hit rate 3.6% among 190,000; AID 1671202, 2021
Large screens that a line does not name were inactive; ! = not confirmed by another sample. The sample as a whole holds a higher share of hits than the screen did. Rule as the data show it: active = inhibition above about 50%; inactive = the rest.

N#CC1=C(N)SC(N)=C(C#N)C1c1ccc(-c2ccccc2)cc1	mHTT CaM bind 52
COc1cccc(C2CC(c3ccc(C)c(C)c3)Nc3ncnn32)c1OC (stereo not given)	mHTT CaM bind 53
O=C(Nc1ccc2c(c1)OCCO2)C1CC(=O)N(CCc2c[nH]c3ccc(F)cc23)C1 (stereo not given)	none
O=C(Cc1cccs1)NCc1nnnn1-c1ccc(Cl)cc1	none
O=C(O)C1Nc2ccc([N+](=O)[O-])cc2C2C=CCC12 (stereo not given)	none
CCOc1ccccc1NC(=O)N1CCCC(C)(C(=O)NCc2ccccc2C)C1 (stereo not given)	none
O=C1OC(c2ccc([N+](=O)[O-])cc2)=N/C1=C\c1ccc(Cl)cc1	none
COc1cccc(C(=O)N=c2sc(C)cn2CC(=O)N2CCCC2)c1	Pf apPOL inh 87
CCOc1ccc(N/C=C/C(=O)c2cccs2)c([N+](=O)[O-])c1	none
Nc1ccc2c(c1)C1C=CCC1C(c1ccc([N+](=O)[O-])cc1)N2 (stereo not given)	mHTT CaM bind 98
CCC(C(=O)N1CCc2cn(CCOC)c3cccc(c23)C1)c1ccccc1 (stereo not given)	mHTT CaM bind 63
CCOC(=O)c1ccc(NC(=O)C2CCCN(C(=O)c3cc(C)cc(C)c3)C2)cc1 (stereo not given)	none
COc1ccc(OC)c(N2C(=O)CC(Sc3nc4ccccc4s3)C2=O)c1 (stereo not given)	mHTT CaM bind 51!
O=c1oc2ccccc2cc1-c1csc(Nc2c(F)cccc2F)n1	none
Cc1cc([N+](=O)[O-])nn1CC(=O)Nc1ccc(Br)cn1	none
Cn1c2ccc(Br)cc2c2nnc(SCC(=O)N=C3NC(=O)CS3)nc21	none
O=C(O)CC(NCc1ccc(Cl)c([N+](=O)[O-])c1)c1cccs1 (stereo not given)	none
O=C(CCc1ccccc1)NC(c1ccccc1)c1ccccc1	none
COc1cc(CN2CCN(Cc3cccc(OC)c3OC)CC2)c([N+](=O)[O-])cc1OC	none
CC(=O)Nc1ccccc1/C=C/c1ccc2c(C)ccc(O)c2n1	none
Cc1nc2c(C(=O)NC3CC3)cnn2c(C)c1Cc1cccc(Cl)c1	mHTT CaM bind 97
CCCCN(C)C(=O)c1nn(-c2ccccc2OC)c(=O)c2ccccc12	none
COc1ccc(Cl)cc1NC(=O)CN(c1ccccc1OC)S(C)(=O)=O	none
COc1ccccc1C(=O)Nc1nnc(C2CC(=O)N(c3ccccc3)C2)o1 (stereo not given)	none
COc1ccccc1CCC(=O)N1CCc2nc3cc(-c4ccccc4)[nH]n3c(=O)c2C1	none
CS(=O)(=O)N(CC(=O)NC1CCCC1)c1cccc([N+](=O)[O-])c1	none
COc1ccc(-n2c(C)c3c(C)nnc(C)c3c2C)cc1OC	none
CCNC(=O)C(C1CCCC1)N1CCN(C(=O)c2ccccc2C)CC1 (stereo not given)	none
CCCCCCCC(=O)NN1C(=O)C(=Cc2ccc(O)c(OC)c2)SC1=S	mHTT CaM bind 88
CCc1c(C(=O)O)nnn1-c1ccc(OC)cc1	none
COc1c(C(=O)N2CCN(c3ccccc3)CC2)sc2ccc(F)cc12	mHTT CaM bind 60.1
Cc1ccc(NC(=O)C2CCCN(c3nccc4sccc34)C2)cc1F (stereo not given)	none
CCCn1cc2c3c(cccc31)CN(C(=O)c1ccccc1OC)CC2	mHTT CaM bind 58.2
CCOc1ccc(-c2n[nH]c(C)c2Oc2ccc(F)cc2)c(O)c1	none
O=C1CC(C(=O)N2CCN(Cc3ccccc3)CC2)CN1CCc1c[nH]c2ccc(F)cc12 (stereo not given)	mHTT CaM bind 55
COc1ccccc1CNC(=O)CSc1nc2nc(C)c(Cc3ccccc3)c(C)n2n1	none
Cc1cc(C)c(NC(=O)C2CCCN(c3nccc(C)n3)C2)c(C)c1 (stereo not given)	none
c1ccc(CNCCN2CCNCC2)nc1	mHTT CaM bind 100
Cc1ccc2[nH]cc(CCN3CC(C(=O)Nc4ccccc4Cl)CC3=O)c2c1 (stereo not given)	none
Cc1ccnc(Nc2nc(-c3cccnc3)cs2)c1	Pf apPOL inh 72!
Cc1ccc(C(=O)NCc2cccnc2)cc1[N+](=O)[O-]	none
O=S(=O)(NCCSCc1ccc(Cl)cc1)c1ccc2c(c1)OCCO2	none
CCSC1=N/C(=C\c2c(OC)cc(OC)cc2OC)C(=O)S1	none
Cc1cc(Cl)cc2c3c([nH]c12)CCC(NC(=O)CC1CC1)C3 (stereo not given)	mHTT CaM bind 90.3
Nc1nonc1-c1ccc(F)cc1	none (no result: Pf apPOL inh)
Nc1ccc(C23CC4CC(C2)CC(c2ccc(N)cc2)(C4)C3)cc1	mHTT CaM bind 84
COCCN1C(=O)c2ccccc2C(C(=O)N(C)c2ccc(C(C)C)cc2)C1c1ccc(F)cc1 (stereo not given)	mHTT CaM bind 57

From PubChem BioAssay
